# From PubChem BioAssay (NCATS)
# Records with an inconclusive call do not appear. Active and inactive are the calls of the source. Calls follow the shape of the dose curve; as a rule, active = well fitted curve in the direction sought with a large enough effect; inconclusive = small, poorly fitted or top-dose-only effect, or another doubt; inactive = no such curve, though single readings can be large; an effect the other way counts as inactive or inconclusive.
# Experiments:
# [1] = qHTS for Inhibitors of the vitamin D receptor (VDR): Hit Validation using a Texas Red Assay (AID 602201); also: potency is read from the fitted curve at half-maximal effect
# Summary of the method: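 Fluorescence polarization with 1.5 uM VDR-LBD, LG19078 and 7 nM Texas Red (final). After 2 hours at ambient temperature, read at Ex 595 nm/Em 615 nm.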
# [2] = biological target: Cytochrome P450 2C9 (Homo sapiens) (UniProt P11712); test: qHTS Assay for Inhibitors and Substrates of Cytochrome P450 2C9 (AID 883); also: potency is read from the fitted curve at half-maximal effect; nearly all actives have a fitted effect of over 60% in size
# Summary of the method: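 Signal: luciferase luminescence reporting luciferin produced by CYP2C9. Conditions: 10nM enzyme, Luciferin-H 100uM at KM, 25mM KPO4, 37C, 60 min NADPH-driven reaction. Reference: 57uM sulphaphenazole as 100% inhibition.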
# [3] = biological target: Cytochrome P450 3A4 (Homo sapiens) (UniProt P08684); test: qHTS Assay for Activators of Cytochrome P450 3A4 (AID 885); also: nearly all actives have a fitted effect of over 65% in size
# Summary of the method: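 Human CYP3A4 (20 nM) with Luciferin-PPXE at 25 uM (its KM) in 200 mM KPO4; 10 min compound preincubation, then NADPH regeneration and 60 min reaction at RT. Luciferin read by luminescence; normalized to 57 uM ketoconazole full inhibition.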
# [4] = biological target: Cytochrome P450 2C19 (Homo sapiens) (UniProt P33261); test: qHTS Assay for Inhibitors and Substrates of Cytochrome P450 2C19 (AID 899); also: potency is read from the fitted curve at half-maximal effect; nearly all actives have a fitted effect of over 60% in size
# Summary of the method: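 Signal comes from luciferase acting on luciferin released by CYP2C19-mediated hydroxylation of Luciferin-H EGE, 10uM (KM). Assay mix: 5nM enzyme, 50mM KPO4; 60 min at 37C with NADPH regeneration. Data normalized against 57uM ketoconazole.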
# Chain of Cytochrome P450 2C9 (Homo sapiens) (P11712 whole entry, looked up): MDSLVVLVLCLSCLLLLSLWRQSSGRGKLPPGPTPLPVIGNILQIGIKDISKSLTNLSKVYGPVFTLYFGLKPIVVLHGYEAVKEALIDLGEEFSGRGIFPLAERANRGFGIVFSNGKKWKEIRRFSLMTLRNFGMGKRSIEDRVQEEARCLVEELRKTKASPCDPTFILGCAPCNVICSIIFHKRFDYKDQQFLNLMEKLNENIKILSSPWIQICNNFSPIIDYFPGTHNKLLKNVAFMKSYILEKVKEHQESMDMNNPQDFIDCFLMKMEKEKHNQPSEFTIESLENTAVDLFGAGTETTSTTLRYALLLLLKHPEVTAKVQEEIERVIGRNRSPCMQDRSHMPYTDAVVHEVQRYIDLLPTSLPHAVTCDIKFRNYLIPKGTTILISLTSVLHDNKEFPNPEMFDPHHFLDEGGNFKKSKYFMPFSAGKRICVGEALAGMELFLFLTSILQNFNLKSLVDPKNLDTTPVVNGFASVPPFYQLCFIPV
# Chain of Cytochrome P450 2C19 (Homo sapiens) (P33261 whole entry, looked up): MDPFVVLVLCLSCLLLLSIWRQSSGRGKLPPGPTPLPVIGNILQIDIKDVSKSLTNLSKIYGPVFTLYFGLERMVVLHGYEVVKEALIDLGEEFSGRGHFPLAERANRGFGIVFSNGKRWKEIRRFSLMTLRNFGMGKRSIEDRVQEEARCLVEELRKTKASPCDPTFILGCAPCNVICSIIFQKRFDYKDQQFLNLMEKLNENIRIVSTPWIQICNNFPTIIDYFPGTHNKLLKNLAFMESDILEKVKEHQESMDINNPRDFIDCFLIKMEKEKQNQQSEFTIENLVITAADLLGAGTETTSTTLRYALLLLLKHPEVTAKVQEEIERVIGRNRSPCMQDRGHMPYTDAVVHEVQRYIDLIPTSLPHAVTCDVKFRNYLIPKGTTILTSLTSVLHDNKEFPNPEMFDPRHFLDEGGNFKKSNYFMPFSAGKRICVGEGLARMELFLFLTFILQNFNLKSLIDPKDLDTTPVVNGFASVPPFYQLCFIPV
# Chain of Cytochrome P450 3A4 (Homo sapiens) (P08684 whole entry, looked up): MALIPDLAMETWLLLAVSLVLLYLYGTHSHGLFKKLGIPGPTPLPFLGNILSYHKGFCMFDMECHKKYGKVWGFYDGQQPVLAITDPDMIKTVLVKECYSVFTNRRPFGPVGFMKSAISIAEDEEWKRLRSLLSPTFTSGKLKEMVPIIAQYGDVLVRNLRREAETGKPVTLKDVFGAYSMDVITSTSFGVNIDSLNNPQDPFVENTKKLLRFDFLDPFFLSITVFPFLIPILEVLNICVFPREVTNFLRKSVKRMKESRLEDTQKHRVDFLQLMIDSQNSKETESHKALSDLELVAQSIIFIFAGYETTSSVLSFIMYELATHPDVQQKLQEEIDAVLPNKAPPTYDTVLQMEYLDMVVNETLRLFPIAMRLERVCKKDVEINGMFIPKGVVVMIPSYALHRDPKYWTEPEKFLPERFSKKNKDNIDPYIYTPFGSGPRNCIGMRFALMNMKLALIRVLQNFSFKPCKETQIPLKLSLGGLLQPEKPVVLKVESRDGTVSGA
compound,measurement,setting,value
Cc1cc(C(C2C(=O)CC(C)(C)CC2=O)C2C(=O)CC(C)(C)CC2=O)cc(C)c1OC(F)F,Potency,[1],inactive
CC1=NNC(=O)/C1=C\c1cn(-c2ccccc2)nc1-c1ccccc1,Potency,[1],3.16 µM (active)
O=C(/C=C/c1ccc([N+](=O)[O-])cc1)c1cccs1,Potency,[1],25.1 µM (active)
COc1cc(/C=C2\C(=O)ON=C2c2ccc(Cl)cc2)ccc1O,Potency,[1],3.55 µM (active)
O=C(Oc1ccccc1/C=C\C(=O)c1cc2ccccc2o1)c1ccccc1,Potency,[1],8.91 µM (active)
COc1cc(/C=C/C(=O)c2ccc(F)cc2)cc(OC)c1OC,Potency,[1],inactive
CCS(=O)(=O)c1ncc(Cl)c(C(=O)N2CCN(c3cccc(Cl)c3)CC2)n1,Potency,[1],2.82 µM (active)
CCOc1cc(/C=C\c2[nH]c(=O)[nH]c(=O)c2[N+](=O)[O-])ccc1OC(C)CC (stereo not given),Potency,[1],inactive
Cc1cccc2c1N(CCCOc1ccccc1)C(=O)C2=O,Potency,[1],inactive
CCS(=O)(=O)c1ncc(Cl)c(C(=O)Nc2ccc(S(=O)(=O)N3CCCC(C)C3)cc2)n1 (stereo not given),Potency,[1],3.55 µM (active)
CN1C(=O)C(Cl)(Cl)C(=O)c2ccccc21,Potency,[1],inactive
N#Cc1ccc(/C=C/C(=O)c2cccnc2)cc1,Potency,[1],inactive
Cc1ccc(NC(=O)C2=C(c3ccccc3)S(=O)(=O)CCS2(=O)=O)cc1,Potency,[1],10 µM (active)
CC(=O)NC1=CC(=O)c2nonc2C1=O,Potency,[1],3.16 µM (active)
COc1ccc(/C=C2/C(=O)N(c3ccccc3)N=C2C)cc1Br,Potency,[1],inactive
O=c1[nH]c(/C=C/c2ccc(Cl)cc2Cl)c([N+](=O)[O-])c(=O)[nH]1,Potency,[1],inactive
O=S1OC(c2ccccc2)c2cc(Cl)ccc21 (stereo not given),Potency,[1],7.08 µM (active)
Cc1cc(C)nc(S/C=C/C(=O)c2ccccc2F)n1,Potency,[1],7.94 µM (active)
O=C(/C=C/c1cccnc1)c1ccc([N+](=O)[O-])cc1,Potency,[1],3.16 µM (active)
O=C1Nc2ccccc2/C1=C/C(=O)c1cccs1,Potency,[1],28.2 µM (active)
Oc1ccc(C(=S)N2CCN(c3cccc(Cl)c3)CC2)cc1,Potency,[1],inactive
O=C1OC(NC(=O)c2ccccc2)C(n2cc(CO)nn2)=C1Cl (stereo not given),Potency,[1],inactive
CCOc1cc(/C=C2\COc3ccccc3C2=O)cc(Br)c1OCC(=O)N(C)C,Potency,[1],inactive
Nc1ncnc2c1ncn2[C@@H]1O[C@H](CNCc2ccc(-c3cc(C(F)(F)F)ccc3Cl)o2)[C@@H](O)[C@H]1O,Potency,[1],inactive
CCOC(=O)c1c(C2COc3ccccc3O2)csc1NC(=O)c1ccco1 (stereo not given),Potency,[1],3.55 µM (active)
CC(C)(C)C1C/C(=C/c2ccccn2)C(=O)/C(=C/c2ccccn2)C1 (stereo not given),Potency,[1],3.16 µM (active)
O=c1[nH]c(/C=C/c2ccccc2)c([N+](=O)[O-])c(=O)[nH]1,Potency,[1],inactive
COC(=O)[C@@]1(Cc2ccc(OC)cc2)[C@H]2c3cc(C(=O)N4CCCC4)n(CCCNc4ncc(C(F)(F)F)cc4Cl)c3C[C@H]2CN1C(=O)c1ccccc1,Potency,[2],7.94 µM (active)
same,Potency,[3],inactive
same,Potency,[4],3.16 µM (active)
